The source of these data is PubChem BioAssay (EPA / NIEHS).

Experiment [1] in a line: ATG_DR4_LXR_CIS: Attagene CIS-FACTORIAL HepG2 Assay for human Liver X Receptor (LXR), DR4 submotif (AID 2282929). The note with it: HepG2 Attagene DR4 cis-reporter, mRNA transcription; actives raise or lower the signal. The essentials:
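HepG2 cells were transiently transfected with multiple cis-regulated reporter units and dosed for 24 hours. The DR4 reporter mRNA was quantified by RT-PCR, 6-FAM labelling and capillary electrophoresis. Bidirectional fits used DMSO as baseline.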

Experiment [2] addresses Aryl hydrocarbon receptor (Homo sapiens) (UniProt P35869). Put plainly: ATG_Ahr_CIS: Attagene CIS-FACTORIAL HepG2 Assay for human Aryl Hydrocarbon Receptor (Ahr) (AID 2282930). The note with it: HepG2 AhR cis-factorial reporter transcription; actives raise or lower the signal. The essentials:
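Transient MRTU transfection of HepG2 → 24 h compound exposure → total RNA, oligo(dT) RT → PCR, 6-FAM extension, HpaI cut → CE fluorescence. DMSO = baseline; bidirectional curve fit.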

A short description of experiment [3]: ATG_AP_1_CIS: Attagene CIS-FACTORIAL HepG2 Assay for human Activator Protein 1 (AP-1) (AID 2282931). The note with it: HepG2 Attagene cis-factorial AP-1 reporter mRNA; actives raise or lower the signal. The method in brief: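 HepG2 cells transiently transfected with cis-element-driven reporter transcription units, dosed for 24 hours. Reporter mRNA measured by RT-PCR, 6-FAM labelling, HpaI digestion and capillary electrophoresis. Bidirectional fitting against DMSO baseline.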

The nature of experiment [4]: ATG_AP_2_CIS: Attagene CIS-FACTORIAL HepG2 Assay for human Activator Protein 2 (AP-2) (AID 2282932). The note with it: HepG2 AP-2 cis-reporter, Attagene transcription factor profiling; actives raise or lower the signal. The essentials: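 Endogenous transcription factor activity is reported through transfected multiplex reporter constructs in HepG2, after 24 h of compound exposure. Transcripts were quantified by RT-PCR and capillary electrophoresis of fluorescent fragments. Bidirectional fit against DMSO.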

Experiment [5] is described as follows: ATG_BRE_CIS: Attagene CIS-FACTORIAL HepG2 Assay for human Bone Morphogenetic Protein (BMP) Response Element (BRE) (AID 2282933). The note with it: HepG2 BMP response element reporter, Attagene transcription factor profiling; actives raise or lower the signal. The essentials:
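A HepG2 multiplex reporter system measured inducible reporter mRNA 24 h post-dosing. Detection: RT-PCR, 6-FAM primer extension, HpaI digestion, capillary electrophoresis. Activity fitted bidirectionally relative to DMSO.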

In experiment [6] the target is Retinoic acid receptor alpha (Homo sapiens) (UniProt P10276). Put plainly: ATG_DR5_RAR_CIS: Attagene CIS-FACTORIAL HepG2 Assay for human Retinoic Acid Receptor Alpha (RARE), DR5 submotif (AID 2282934).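 As to AC50: reporter responds to endogenous RAR alpha beta and gamma in HepG2 not RARA alone.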 The note with it: HepG2 Attagene cis-factorial RARE DR5 reporter, mRNA; actives raise or lower the signal. The essentials:
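Transient MRTU transfection of HepG2; 24 h compound treatment; TriZol RNA, oligo(dT) RT, PCR, FAM labelling, capillary electrophoresis. Bidirectional fit vs DMSO. Endogenous TF activity at DR5 RARE.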

The target in experiment [7] is Transcription factor E2F1 (Homo sapiens) (UniProt Q01094). Put plainly: ATG_E2F_CIS: Attagene CIS-FACTORIAL HepG2 Assay for human E2F Transcription Factor 1 (AID 2282935). The note with it: HepG2 Attagene cis-reporter, E2F reporter RNA transcripts; actives raise or lower the signal. The method in brief: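 Gain or loss of reporter transcript, fitted against DMSO, reflects E2F1-driven transcription. Transiently transfected HepG2 dosed 24 h before RNA isolation. Quantified by fluorescent RT-PCR products separated by capillary electrophoresis.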

Experiment [8] can be described thus: ATG_E_Box_CIS: Attagene CIS-FACTORIAL HepG2 Assay for human Enhancer Box (E-box) (AID 2282936). The note with it: HepG2 E-box cis-reporter transcription, actives raise or lower the signal. The method in brief: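 E-box-driven reporter transcripts measured in transiently transfected HepG2 after 24 h exposure: RNA reverse-transcribed, PCR-amplified, fluorescently labelled, digested and resolved by capillary electrophoresis. Gain or loss relative to DMSO.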

The nature of experiment [9]: ATG_M_61_CIS: Attagene CIS-FACTORIAL HepG2 Assay for M61 Transcription Factor (Internal Marker) (AID 2282937). The note with it: HepG2 Attagene CIS-FACTORIAL M61 internal marker reporter; actives raise or lower the signal. The method in brief:
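HepG2 cells transiently transfected with multiplexed cis-promoter reporter units reporting endogenous transcription factor activity, measured 24 h after dosing. Reporter mRNA quantified by RT-PCR and capillary electrophoresis; bidirectional fit against DMSO baseline.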

Experiment [10] can be described thus: ATG_EGR_CIS: Attagene CIS-FACTORIAL HepG2 Assay for human Early Growth Response 1 (EGR1) (AID 2282938). The note with it: HepG2 Attagene CIS-FACTORIAL EGR reporter mRNA; actives raise or lower the signal. The essentials:
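HepG2 cells transiently transfected with cis-element-driven multiplexed reporter units, dosed for 24 h. EGR1-element reporter mRNA quantified by RT-PCR, 6-FAM labelling, HpaI digestion and capillary electrophoresis; bidirectional fit versus DMSO.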

Experiment [11] is described as follows: ATG_M_19_CIS: Attagene CIS-FACTORIAL HepG2 Assay for M19 Transcription Factor (Internal Marker) (AID 2282939). The note with it: HepG2 Attagene CIS-FACTORIAL M19 internal marker reporter; actives raise or lower the signal. The method in brief:
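Chemical-treated HepG2 (24 h) with MRTU constructs; reporter transcripts detected by fluorescent RT-PCR fragment analysis on capillary electrophoresis. Internal background marker, DMSO as baseline.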

A short description of experiment [12]: ATG_ERE_CIS: Attagene CIS-FACTORIAL HepG2 Assay for Estrogen Response Element (ERE) (AID 2282940). The note with it: HepG2 ERE cis-reporter, Attagene RNA transcript; actives raise or lower the signal. The essentials:
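Human liver cells (HepG2) bearing transiently transfected, promoter-regulated reporter units were exposed 24 h. Reporter mRNA induction was detected by capillary electrophoresis of labelled RT-PCR products and fitted bidirectionally to DMSO.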

Experiment [13] is described as follows: ATG_Ets_CIS: Attagene CIS-FACTORIAL HepG2 Assay for human Erythroblast Transformation Specific (ETS) (AID 2282941). The note with it: HepG2 ETS cis-reporter transcription, actives raise or lower the signal. The essentials:
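RT-PCR/capillary electrophoresis fluorescence read-out of reporter mRNA; HepG2 transient multi-reporter transfection; 24 h compound exposure; gain or loss of signal fitted bidirectionally relative to DMSO.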

Experiment [14] deals with Hepatocyte nuclear factor 3-beta (Homo sapiens) (UniProt Q9Y261). Put plainly: ATG_FoxA2_CIS: Attagene CIS-FACTORIAL HepG2 Assay for human Forkhead box A2 (FOXA2) (AID 2282942). The note with it: HepG2 cis-reporter transcription factor activity, 24 h; actives raise or lower the signal. The essentials:
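HepG2 transiently transfected with a multiplexed cis-promoter reporter library read endogenous FOXA2 activity. After 24 h compound exposure, reporter mRNA was quantified by RT-PCR, HpaI digestion and capillary electrophoresis. Bidirectional fit against DMSO.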

The nature of experiment [15]: ATG_FoxO_CIS: Attagene CIS-FACTORIAL HepG2 Assay for human Forkhead box O (FoxO) (AID 2282943). The note with it: HepG2 Attagene cis-reporter, FoxO element, mRNA; actives raise or lower the signal. The method in brief: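 HepG2, transient MRTU transfection (cis element, endogenous TFs). Dose 24 h. TriZol RNA → oligo(dT) RT → PCR → 6-FAM primer extension → HpaI cut → CE. Gain/loss vs DMSO.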

Experiment [16] in a line: ATG_GATA_CIS: Attagene CIS-FACTORIAL HepG2 Assay for human GATA Binding Protein (AID 2282944). The note with it: HepG2 GATA cis-element reporter, Attagene multiplex mRNA; actives raise or lower the signal. The essentials:
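Transfected cis-reporter HepG2 cells were treated with chemicals for 24 hours. Total RNA was then converted to cDNA, amplified with reporter-specific primers and analysed by fluorescent capillary electrophoresis, using DMSO-treated wells as baseline.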

Experiment [17] in a line: ATG_GLI_CIS: Attagene CIS-FACTORIAL HepG2 Assay for human Zinc Finger Protein GLI1 (AID 2282945). The note with it: HepG2, Attagene cis-factorial reporter mRNA, GLI element; actives raise or lower the signal. The method in brief:
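Bidirectional curve fits relative to DMSO, using reporter mRNA levels from RT-PCR plus capillary electrophoresis. Cells were HepG2 transiently carrying cis-regulated reporter constructs, harvested 24 h after dosing.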

Experiment [18] concerns the target Bile acid receptor (Homo sapiens) (UniProt Q96RI1). Put plainly: ATG_IR1_CIS: Attagene CIS-FACTORIAL HepG2 Assay for human Nuclear Receptor Subfamily 1 Group H Member 4 (NR1H4), IR1 submotif (AID 2282946). The note with it: IR1 reporter transcription, actives raise or lower the signal. The essentials:
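HepG2 cells transiently transfected with multiplexed cis-element reporter units read endogenous transcription factor activity. After 24 h compound exposure, reporter mRNA was quantified by RT-PCR, fluorescent labelling, HpaI digestion and capillary electrophoresis; bidirectional fitting versus DMSO baseline.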

A short description of experiment [19]: ATG_GRE_CIS: Attagene CIS-FACTORIAL HepG2 Assay for human Glucocorticoid Response Elements (GRE) (AID 2282947). The note with it: HepG2 GRE cis-reporter, Attagene multiplex mRNA; actives raise or lower the signal. The method in brief:
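Reporter transcripts read by RT-PCR with capillary electrophoresis fluorescence after a 24 h chemical exposure of HepG2 cells transiently transfected with multiple cis-element reporter units. Gain or loss fitted against DMSO.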

Experiment [20] is described as follows: ATG_ISRE_CIS: Attagene CIS-FACTORIAL HepG2 Assay for human Interferon Regulatory Factor 1 (IRF1) binding to an Interferon-Stimulated Response Element (ISRE) (AID 2282948). The note with it: HepG2 ISRE cis-reporter (Attagene), mRNA transcription readout; actives raise or lower the signal. The essentials: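 Read-out: fluorescent RT-PCR products resolved by capillary electrophoresis, reporting endogenous transcription factor activity via ISRE-driven reporter mRNA in transfected HepG2 cells dosed for 24 h; gain or loss fitted relative to DMSO.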

Active and inactive are the calls of the source. The calls were made as follows: active = hit-call score of the fitted dose curve at least 0.9, where 1 is the maximum; inactive = score below 0.9.

Chain of Hepatocyte nuclear factor 3-beta (Homo sapiens) (Q9Y261 whole entry, looked up): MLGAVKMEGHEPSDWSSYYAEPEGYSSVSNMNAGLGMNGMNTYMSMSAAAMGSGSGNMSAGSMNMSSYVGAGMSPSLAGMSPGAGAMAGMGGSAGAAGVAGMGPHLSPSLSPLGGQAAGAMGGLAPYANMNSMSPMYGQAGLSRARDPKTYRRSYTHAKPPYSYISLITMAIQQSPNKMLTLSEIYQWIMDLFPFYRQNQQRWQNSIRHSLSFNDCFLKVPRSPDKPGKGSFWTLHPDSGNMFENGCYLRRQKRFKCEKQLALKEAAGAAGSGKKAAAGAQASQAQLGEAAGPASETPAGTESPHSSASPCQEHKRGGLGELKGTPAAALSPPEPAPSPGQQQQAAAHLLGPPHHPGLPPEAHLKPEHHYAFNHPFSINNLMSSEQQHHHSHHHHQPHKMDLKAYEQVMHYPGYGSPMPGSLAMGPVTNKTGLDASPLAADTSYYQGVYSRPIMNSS
Chain of Aryl hydrocarbon receptor (Homo sapiens) (P35869 whole entry, looked up): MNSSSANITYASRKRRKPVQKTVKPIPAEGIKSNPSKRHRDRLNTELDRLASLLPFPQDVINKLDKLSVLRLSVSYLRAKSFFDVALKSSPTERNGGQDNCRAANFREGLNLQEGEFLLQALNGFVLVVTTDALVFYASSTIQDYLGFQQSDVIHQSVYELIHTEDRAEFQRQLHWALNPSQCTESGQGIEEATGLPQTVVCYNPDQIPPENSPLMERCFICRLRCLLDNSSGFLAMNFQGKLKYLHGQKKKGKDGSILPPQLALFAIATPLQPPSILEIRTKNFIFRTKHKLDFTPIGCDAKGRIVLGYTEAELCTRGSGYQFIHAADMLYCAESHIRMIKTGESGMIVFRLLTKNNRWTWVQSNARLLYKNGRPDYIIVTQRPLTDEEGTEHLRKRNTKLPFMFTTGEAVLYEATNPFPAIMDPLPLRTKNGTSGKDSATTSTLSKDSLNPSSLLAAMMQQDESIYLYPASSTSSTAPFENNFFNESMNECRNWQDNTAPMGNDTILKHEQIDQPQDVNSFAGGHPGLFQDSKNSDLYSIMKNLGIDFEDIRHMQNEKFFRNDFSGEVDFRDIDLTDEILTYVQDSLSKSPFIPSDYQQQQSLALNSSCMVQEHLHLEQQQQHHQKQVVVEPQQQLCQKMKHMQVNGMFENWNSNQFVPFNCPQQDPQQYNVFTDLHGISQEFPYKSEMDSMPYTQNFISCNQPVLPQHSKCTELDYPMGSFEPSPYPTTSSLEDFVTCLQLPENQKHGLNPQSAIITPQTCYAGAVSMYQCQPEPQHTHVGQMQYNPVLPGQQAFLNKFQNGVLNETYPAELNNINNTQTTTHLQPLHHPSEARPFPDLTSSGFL
Chain of Retinoic acid receptor alpha (Homo sapiens) (P10276 whole entry, looked up): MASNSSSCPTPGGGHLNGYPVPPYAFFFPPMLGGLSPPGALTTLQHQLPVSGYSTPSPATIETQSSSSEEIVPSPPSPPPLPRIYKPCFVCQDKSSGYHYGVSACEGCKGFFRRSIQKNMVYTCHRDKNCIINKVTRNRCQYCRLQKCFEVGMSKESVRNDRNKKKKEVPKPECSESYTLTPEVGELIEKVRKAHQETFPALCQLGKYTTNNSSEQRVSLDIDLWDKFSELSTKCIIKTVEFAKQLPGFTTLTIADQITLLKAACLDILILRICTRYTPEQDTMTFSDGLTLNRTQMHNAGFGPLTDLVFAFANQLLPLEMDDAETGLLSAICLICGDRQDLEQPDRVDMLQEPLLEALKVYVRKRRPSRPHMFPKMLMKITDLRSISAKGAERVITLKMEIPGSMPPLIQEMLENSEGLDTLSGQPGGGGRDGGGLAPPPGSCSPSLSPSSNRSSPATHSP
Chain of Transcription factor E2F1 (Homo sapiens) (Q01094 whole entry, looked up): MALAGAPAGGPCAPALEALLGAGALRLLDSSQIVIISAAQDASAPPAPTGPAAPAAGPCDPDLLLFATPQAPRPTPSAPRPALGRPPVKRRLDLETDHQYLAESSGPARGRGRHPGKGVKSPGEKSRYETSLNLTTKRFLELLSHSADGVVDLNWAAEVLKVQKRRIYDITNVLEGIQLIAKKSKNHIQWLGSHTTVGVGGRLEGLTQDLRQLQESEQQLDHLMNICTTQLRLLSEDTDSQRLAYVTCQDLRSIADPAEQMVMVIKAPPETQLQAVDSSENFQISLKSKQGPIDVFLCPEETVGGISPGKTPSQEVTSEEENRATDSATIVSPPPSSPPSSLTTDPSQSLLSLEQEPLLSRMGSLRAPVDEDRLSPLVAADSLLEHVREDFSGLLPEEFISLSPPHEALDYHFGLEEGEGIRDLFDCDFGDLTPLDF
Chain of Bile acid receptor (Homo sapiens) (Q96RI1 whole entry, looked up): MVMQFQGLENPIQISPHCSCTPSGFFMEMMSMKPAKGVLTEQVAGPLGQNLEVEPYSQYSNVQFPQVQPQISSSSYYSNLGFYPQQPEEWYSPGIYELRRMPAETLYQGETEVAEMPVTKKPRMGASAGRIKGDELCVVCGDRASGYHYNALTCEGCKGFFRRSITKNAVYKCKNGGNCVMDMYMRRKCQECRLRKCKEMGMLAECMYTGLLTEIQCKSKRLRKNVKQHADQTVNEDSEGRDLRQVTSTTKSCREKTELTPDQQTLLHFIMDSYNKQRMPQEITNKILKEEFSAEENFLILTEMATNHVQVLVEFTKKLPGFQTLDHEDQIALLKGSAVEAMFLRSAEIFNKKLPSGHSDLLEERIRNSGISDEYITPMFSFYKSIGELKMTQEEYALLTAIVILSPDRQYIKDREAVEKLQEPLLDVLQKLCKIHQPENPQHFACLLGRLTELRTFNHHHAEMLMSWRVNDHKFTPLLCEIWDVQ

In the case of `O=C1C=CC(=O)c2ccccc21`, the result in [1], in [3], in experiment [4], in experiment [5], in experiment [6] and in [7] was inactive. The result in experiment [8], in experiment [9], in [10], in experiment [11], in experiment [12] and in experiment [13] was inactive. For the same compound, the compound was called inactive in [14], in [15], in experiment [16], in experiment [17], in [18] and in experiment [19]. Also, the compound was classed as inactive in experiment [20]. Also, the AC50 in experiment [2] is 0.652 µM (active).
As for `CCCCN(CCCCO)N=O`, the call in experiment [1], in experiment [2], in experiment [3], in experiment [4], in [5] and in experiment [6] was inactive. The result in [7], in experiment [8], in [9], in [10], in experiment [11] and in experiment [13] was inactive. Besides, the compound was called inactive in experiment [14], in experiment [15], in [16], in [17], in experiment [19] and in [20]. The AC50 in experiment [12] was 3.06 µM (active).
As for `CCCCN(CCCC)C(=S)S`, the AC50 in [1] was 100 µM (active); in experiment [3], 171 µM (active); in [5], 146 µM (active); in [6] it was 100 µM (active); in experiment [8], 130 µM (active); in [10], 110 µM (active). Also, the AC50 in experiment [14] was 100 µM (active); in [17], 140 µM (active); in experiment [20] it was 126 µM (active). The outcome in experiment [2], in [4], in experiment [7], in experiment [9], in [11] and in [12] was inactive. Also, the result in experiment [13], in experiment [15], in experiment [16] and in experiment [19] was inactive.

Broadly, the AC50 is the concentration giving half of the maximal activity seen.
